B2AR arrestin – agonists driving beta-arrestin recruitment to human beta2-adrenergic receptor; Potency, µM (titrated, usually from 46.1 µM), inactives show at the top dose activation, hits mostly activators; P07550; beta-arrestin recruitment to beta2AR, cell-based reporter; hit rate 0.02% among 330,000;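 also: potency is read from the fitted curve at half-maximal effect; 0% = DMSO controls and full agonism = EC100 isoproterenol or metaproterenol; nearly all actives have a fitted effect of over 65% in size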
Target sequence (P07550 whole entry, looked up): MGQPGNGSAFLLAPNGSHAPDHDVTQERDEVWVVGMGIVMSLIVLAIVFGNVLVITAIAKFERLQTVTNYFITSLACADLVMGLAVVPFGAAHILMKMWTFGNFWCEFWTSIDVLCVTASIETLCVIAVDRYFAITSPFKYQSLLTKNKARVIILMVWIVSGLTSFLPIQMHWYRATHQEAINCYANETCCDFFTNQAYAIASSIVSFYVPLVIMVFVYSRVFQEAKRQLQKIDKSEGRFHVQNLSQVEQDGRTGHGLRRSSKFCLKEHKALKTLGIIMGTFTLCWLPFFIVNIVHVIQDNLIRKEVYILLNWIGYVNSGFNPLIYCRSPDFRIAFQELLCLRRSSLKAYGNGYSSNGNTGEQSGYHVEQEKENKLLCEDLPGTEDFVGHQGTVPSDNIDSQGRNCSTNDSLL
ELG1 DNA repair – blocks ELG1-dependent DNA repair in HEK293T cells. HEK293T ELG1-luciferase reporter, luminescence, 16 h; DNA damage induced by 5-fluorouridine. Potency, µM (series often up to 46.1 µM), without a hit: at the highest dose activity change, negative = inhibition, most hits filed as inhibitors. hit rate 2.3% among 330,000; also: potency is read from the fitted curve at half-maximal effect; nearly all actives have a fitted effect of over 55% in size
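HEK293T cells expressing luciferase-tagged ELG1 (2,000/well) received 5-Fluorouridine plus compound or DMSO for 16 hr at 37 °C. Luciferase was read by ONE-Glo luminescence after 30 min at room temperature.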
VP16 counter – inhibits Gal4-VP16 luciferase reporter, ROR gamma counter-screen. Potency, µM (top dose mostly 53.6 µM), inactives show at the highest dose activity, negative = inhibition, actives largely listed as inhibitors. AID 2546. Drosophila S2 Gal4-VP16 UAS-luciferase, luminescence, 20 h. hit rate 3.5% among 310,000;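 also: Gal4-VP16 expression switched on by copper sulfate through the metallothionein promoter; potency is read from the fitted curve at half-maximal effect; nearly all actives have a fitted effect of over 50% in size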
TSHR antag – human thyrotropin receptor antagonism | activity change, negative = inhibition, % at 11.5 µM | hit rate 0.2% among 330,000 | TSHR-expressing cells, TSH-stimulated cAMP HTRF, 2 h; stronger effect = lower value | AID 504810;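 active = activity change below a set negative limit, meaning inhibition stronger than a set level, cut at about -70% in these data; inconclusive = activity change between two set negative limits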
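Competitive HTRF cAMP read-out (cryptate anti-cAMP antibody, cAMP-d2; 30 min, room temperature) in freshly harvested TSHR cells. Compounds added before TSH at EC80 (4nM final), followed by 2 hours' incubation at 37 deg C.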
RORgamma inh – ROR gamma (mouse) transcription inhibition; P51450; Drosophila S2 Gal4-RORgamma UAS-luciferase reporter, 20 h; Potency, µM (titrated, usually from 53.6 µM), inactives show top-dose activity change, negative = inhibition, usual class: inhibitors; hit rate 5.4% among 310,000; AID 2551; also: potency is read from the fitted curve at half-maximal effect; nearly all actives have a fitted effect of over 60% in size
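Read-out: Photinus luciferase luminescence; inhibitors lower reporter signal. Insect Schneider cells with Gal4-ROR gamma fusion under metallothionein promoter, UAS reporter; 700 uM final copper sulfate induction, 20 hr, ambient temperature.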
Active calls of the source: *; ? = inconclusive; · = no result shown; [ ] = remark or other dose. The list is not random: actives were taken first. Their share in the collection is about 7.5%. Unless noted, calls follow the shape of the dose curve; as a rule, active = well fitted curve in the direction sought with a large enough effect; inconclusive = small, poorly fitted or top-dose-only effect, or another doubt; inactive = no such curve, though single readings can be large; an effect the other way counts as inactive or inconclusive. Unless noted, % is scaled to controls: 0 for no effect and ±100 for the full control effect.

SMILES	B2AR arrestin	ELG1 DNA repair	VP16 counter	TSHR antag	RORgamma inh
CCCN1CCC(=O)N(C(CSc2ccc(OC)cc2)CC(C)C)CC1 (centres undefined)	·	·	-12%	·	39%
C=CCC(O)c1ccccc1 (centres undefined)	·	·	2%	·	11%
O=C(COC(=O)c1ccccc1)NC12CC3CC(CC(C3)C1)C2	0%	24%	·	-10	·
COc1ccc(NC(=O)C2CCC2)cc1S(=O)(=O)Nc1cc(C)ccc1Br	4%	23µM*	·	-8	·
CC1=NN(c2nc(-c3ccc(C)cc3)cs2)C(=O)C1N=Nc1ccc(C(N)=O)cc1 (centres undefined)	-1%	-10%	-10%	-11	12%
Cc1cc(C(=O)N/N=C/c2cc(Cl)cc([N+](=O)[O-])c2O)n[nH]1	-1%	13µM*	?	-5	7.9µM*
COCCn1c(=O)c(-c2cccc(C#N)c2)nc2cnc(N(C)C)nc21	·	·	-2%	·	-5%
CC1CC2C3CCC4=CC(=O)C=C[C@@]4(C)[C@]3(F)C(O)C[C@]2(C)[C@]1(O)C(=O)COP(=O)(O)O (some centres undefined)	·	·	-2%	·	16%
COCCn1c(CN2CCN(c3ccc(F)cc3)CC2)nc2c1c(=O)n(C)c(=O)n2C	0%	?	?	3	-33%
C#CCCCO/N=C1/C[C@@H](O)[C@@H](O)[C@@H]2[C@@H]3C(=O)N([C@@H](C)c4ccccc4)C(=O)[C@H]3CC[C@@H]12	·	·	-13%[10 µM]	·	42%[10 µM]
COc1cnc(-c2ccccn2)nc1Oc1cccc(C(F)(F)F)c1	0%	-16%	11µM*	-5	6.3µM*
COc1ccccc1NC(=O)COC(=O)/C=C/c1cccs1	8%	5%	·	29	·
COc1ccc(C(=O)Nn2c(SCC(=O)NCc3ccccc3)nc3ccccc3c2=O)cc1	-3%	?	3%	-14	10µM*
NCCNCCN	·	·	-16%	·	-14%
O=C(c1cnn2c(C(F)F)cc(-c3ccccc3)nc12)N1CCc2ccccc21	0%	?	8%	-4	11%
CC(C)(C)C(=O)NC(=S)Nc1ccc(Cl)c(C(=O)O)c1	0%	16%	6%	0	?
O=C(CCS(=O)(=O)c1ccccc1)N(CCCN1CCOCC1)c1nc2ccc(F)cc2s1	10%	?	·	-7	·
O=C(Nc1nnc(-c2ccccc2Cl)o1)c1cccnc1	0%	?	1.3µM*	0	0.89µM*
CC(=O)c1ccc(NC(=S)NC(=O)/C=C/c2ccc(F)cc2)cc1	0%	?	8%	19	?
COc1ccc(/C=C/c2c([N+](=O)[O-])c(=O)n(C)c(=O)n2C)c(OC)c1	0%	-6%	-11%	7	-19%
COc1cccc(/C=N/Nc2cc(Cl)nc(C)n2)c1O	0%	?	2.8µM*	-11	0.5µM*
CN1CCN(c2ncncc2-c2ccc(N(C)C)cc2)CC1	·	·	7%	·	2%
OC[C@H]1OC(O)[C@@H](O)[C@@H](O)[C@H]1O (some centres undefined)	·	·	-1%	·	19%
Cc1cc(NC(=O)c2ccccc2NS(=O)(=O)c2c(C)c(C)cc(C)c2C)no1	9%	-29%	-6%	-18	4%
COCCCNC(=O)c1c(N)n(/N=C/c2ccccn2)c2nc3ccccc3nc12	-1%	4.6µM*	-5%	-9	17%
SMILES	B2AR arrestin	ELG1 DNA repair	VP16 counter	TSHR antag	RORgamma inh
COC(=O)C1CCN(C(=O)c2cc3c(=O)n4cccc(C)c4nc3n2Cc2ccccc2)CC1	0%	?	3%	4	2%
COc1ccccc1C(=O)NNC(=S)NC(=O)c1ccco1	-2%	?	?	-29	16µM*
NC(=O)c1cc(S(=O)(=O)Nc2ccc(OC(F)(F)F)cc2)cs1	0%	-8%	?	-3	15%
COC(=O)C1=C(C)N(Cc2ccccc2)C2=C3C(=O)OCCC3[C@@](O)(C(=O)OC)C(=O)N2C1c1ccccc1 (some centres undefined)	·	·	-7%[10 µM]	·	-18%[10 µM]
CN1CCN(c2ncc3ncc(=O)n(C[C@H]4CCCO4)c3n2)CC1	·	·	1%	·	-14%
COc1cc(/C=N/NC(=O)c2ccc3ccccc3c2)ccc1Oc1ccc([N+](=O)[O-])cn1	4%	16µM*	14%	4	?
O=C(COc1c(Br)cc(Br)c2cccnc12)N1CCCCC1	0%	-2%	?	9	10µM*
CC(C)(C)CC(=O)NC(=S)NCc1ccccc1	0%	-9%	8.9µM*	-6	1.1µM*
CCOc1ccc(-c2nc(CSCC(=O)NCc3ccco3)c(C)o2)cc1	0%	7.3µM*	25µM*	-9	-38%
Cc1cc(C(C)(C)CC(C)(C)C)ccc1OCCOCC[N+](C)(C)Cc1ccccc1	0%	-16%	18µM*	4	?
CCC(=O)Nc1ccccc1-c1nnn(CC(=O)N2c3ccccc3CC2C)n1 (centres undefined)	0%	-21%	1%	3	21%
O=C(CNc1ccccc1)N/N=C/c1c(O)ccc2ccccc12	0%	?	2.8µM*	-7	1.6µM*
S=c1[nH]nc(COc2cccc(Cl)c2)n1Cc1ccccc1	0%	?	?	-5	1.4µM*
COc1cccc(NC(=S)N2CCC(Cc3ccccc3)CC2)c1	-1%	?	18µM*	37	7.1µM*
O=C(C1CCCCC1)N(Cc1nc2sc3c(c2c(=O)[nH]1)CCCC3)Cc1cccs1	0%	?	?	-15	11µM*
COc1cc(S(=O)(=O)N2CCOCC2)ccc1NC(=O)c1cc2c(s1)CCC2	0%	-27%	-6%	1	16%
CC(=O)Nc1c(I)c(C(=O)N[C@H]2[C@@H](O)[C@H](O)[C@H](CO)O[C@@H]2O)c(I)c(N(C)C(C)=O)c1I	·	·	8%[17 µM]	·	13%[2.98 µM]
CC(C)CCNC(=S)Nc1ccccc1F	0%	1%	11µM*	-3	7.9µM*
COC(=O)[C@@]1(Cc2ccccc2)[C@H]2c3cc(C(=O)N4CCCC4)[nH]c3C[C@H]2CN1C(=O)c1ccccc1	·	·	2%	·	-6%
CCOc1ccc(NC(=O)CCNS(=O)(=O)c2ccc3c(c2)CC(C)N3C(C)=O)cc1 (centres undefined)	0%	1%	-2%	-5	-18%
CN(C)CC(O)CN(c1ccccc1)c1ccccc1 (centres undefined)	0%	?	-1%	-5	16%
Cc1cccc(NC(=S)N(CCCN2CCOCC2)C(C)c2cc3ccccc3o2)c1 (centres undefined)	0%	2%	-2%[10 µM]	1	13µM*
COc1ccc(C2CC3(CC(C)(C)NC(=S)N3)Oc3cc(O)cc(C)c32)cc1OC (centres undefined)	5%	-12%	27%	0	?
COCCCNC(=O)c1c(NC(=O)C2COc3ccccc3O2)sc2c1CCCC2 (centres undefined)	0%	-2%	-25%	1	0%
C/C(=C\c1ccc(Br)cc1)C(=O)c1c(C)cc(C)[nH]c1=O	-5%	15µM*	0%	9	?
COc1cc(/C=C/c2cc(C(=O)O)c3ccccc3n2)cc(OC)c1O	0%	10%	?	-11	-39%
O=C(CCNC(=O)c1ccccc1)Nc1cccnc1	0%	5%	-2%	7	-12%
CN1CCN(C(=S)c2cn(Cc3ccccc3)c3ccccc23)CC1	0%	-1%	-1%	-3	?
O=C(NC(=S)Nn1cnnc1)c1ccccc1Br	-2%	10%	-4%	16	-32%
COc1ccc(N2CC(C)Cn3c2nc2c3c(=O)n(Cc3ccc(F)cc3)c(=O)n2C)c(OC)c1 (centres undefined)	0%	16µM*	-4%	-5	42%
